PubChem BioAssay AID1347165 (National Center for Advancing Translational Sciences (NCATS), 2019)
Where “and” joins values, the source holds several entries; their conditions need not be identical. Equal entries are not always repeated. Hit rate of the full screen: of about 220,000 compounds, about 5,700 (2.6%) were called active. Inconclusive results (about 18%) are left out. Calls come from the whole dose curve; as a rule, active = well fitted inhibition curve with a large enough effect; inconclusive = small, poorly fitted or top-dose-only effect; inactive = no such curve, though single readings can be large or run the other way. For the sample, actives were picked, then their nearest neighbours and some compounds at random.

Biological target: Lysine-specific demethylase 5B (Homo sapiens) (UniProt Q9UGL1)
Assay: Primary screen for KDM5B Histone Demethylases FDH-coupled qHTS; note: nearly all actives have a fitted effect of over 70% in size; for activity change, negative = inhibition: 0% is about no effect
Settings: FDH-coupled NADH fluorescence (FDH is formaldehyde dehydrogenase); series mostly up to 57.7 µM; activity change, negative = inhibition: at the top concentration
Outline: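 Coupled FDH/NAD⁺ fluorescence readout. KDM5BΔAP 200 nM final; compound titration, 10 min RT preincubation; substrate mix 12.5 µM H3K4me3, 25 µM 2-OG, 50 µM Fe(II), 100 µM ascorbate, 0.25 mM NAD⁺, 0.25 U/mL FDH; ΔRFU over 30 min.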
Potency is the fitted concentration of half-maximal effect.

Sequence of Lysine-specific demethylase 5B (Homo sapiens) (Q9UGL1 whole entry, looked up): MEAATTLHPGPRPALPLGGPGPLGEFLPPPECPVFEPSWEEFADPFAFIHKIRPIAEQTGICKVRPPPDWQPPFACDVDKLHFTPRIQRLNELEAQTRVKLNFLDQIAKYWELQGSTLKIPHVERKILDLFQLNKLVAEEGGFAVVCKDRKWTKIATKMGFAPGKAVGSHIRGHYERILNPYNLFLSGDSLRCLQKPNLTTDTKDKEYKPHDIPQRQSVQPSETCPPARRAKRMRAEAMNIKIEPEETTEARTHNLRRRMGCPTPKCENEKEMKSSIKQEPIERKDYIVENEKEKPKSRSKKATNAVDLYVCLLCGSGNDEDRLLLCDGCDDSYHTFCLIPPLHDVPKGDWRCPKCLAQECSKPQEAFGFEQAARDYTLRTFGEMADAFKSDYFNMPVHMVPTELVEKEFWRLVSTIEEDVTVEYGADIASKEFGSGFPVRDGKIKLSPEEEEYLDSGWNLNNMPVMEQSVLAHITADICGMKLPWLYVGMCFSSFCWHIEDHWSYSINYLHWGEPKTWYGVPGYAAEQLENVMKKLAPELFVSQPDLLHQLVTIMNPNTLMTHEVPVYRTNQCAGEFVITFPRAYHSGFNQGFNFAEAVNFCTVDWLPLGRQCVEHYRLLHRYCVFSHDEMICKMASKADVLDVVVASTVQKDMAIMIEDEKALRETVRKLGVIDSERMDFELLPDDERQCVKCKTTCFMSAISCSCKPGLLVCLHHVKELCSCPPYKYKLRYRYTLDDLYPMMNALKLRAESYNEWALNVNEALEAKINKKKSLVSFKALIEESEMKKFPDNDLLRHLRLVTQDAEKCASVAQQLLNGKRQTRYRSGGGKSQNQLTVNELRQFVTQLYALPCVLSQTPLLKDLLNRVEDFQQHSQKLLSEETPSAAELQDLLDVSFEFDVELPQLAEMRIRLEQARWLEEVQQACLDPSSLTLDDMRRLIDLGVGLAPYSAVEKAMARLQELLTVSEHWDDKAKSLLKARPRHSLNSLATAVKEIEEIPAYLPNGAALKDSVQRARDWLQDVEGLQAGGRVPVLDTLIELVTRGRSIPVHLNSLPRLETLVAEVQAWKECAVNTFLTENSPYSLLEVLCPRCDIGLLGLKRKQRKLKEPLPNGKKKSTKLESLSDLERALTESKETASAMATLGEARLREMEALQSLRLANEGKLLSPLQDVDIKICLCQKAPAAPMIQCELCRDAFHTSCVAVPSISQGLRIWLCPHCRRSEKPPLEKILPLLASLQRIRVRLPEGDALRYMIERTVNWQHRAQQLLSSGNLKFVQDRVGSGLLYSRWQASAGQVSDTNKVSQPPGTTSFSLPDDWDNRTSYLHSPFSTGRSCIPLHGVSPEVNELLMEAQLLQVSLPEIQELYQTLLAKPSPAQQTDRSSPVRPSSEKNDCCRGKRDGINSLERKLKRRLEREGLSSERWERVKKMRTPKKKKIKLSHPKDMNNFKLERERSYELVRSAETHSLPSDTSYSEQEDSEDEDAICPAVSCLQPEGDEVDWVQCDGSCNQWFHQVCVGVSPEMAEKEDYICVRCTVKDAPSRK

Structure (SMILES)	activity change, negative = inhibition	Potency
Cc1csc(SCc2cc(Cl)c3c(c2)OCCO3)n1	14.3% (inactive)	
CC(C)NS(=O)(=O)c1ccc(OCC(=O)NC2CCCCCC2)cc1	16.2% (inactive)	
O=C(/C=C/c1ccccc1)Nc1cccc2c1CCCC2	24.1% (inactive)	
O=C(CCn1cncn1)N1CCc2[nH]nc(-c3cccc4ccccc34)c2C1	-15% (inactive)	
Cn1c(COc2ccccc2Cl)nnc1SCCn1cccn1	21% (inactive)	
Cc1noc(-c2ccc(OC3CN(C(=O)c4ccco4)C3)cc2)n1	-1.11% (inactive)	
O=C(Cc1cccc(Cl)c1)N1CCC2(CN[S+](=O)([O-])c3cccnc3O2)C1 (configuration not stated)	9.87% [at 115 µM] (inactive)	
Cc1cc(C)nc(NC(=O)Nc2ccc(C)c(F)c2)c1	4.73% (inactive)	
CC(NC(=O)/C=C/c1ccsc1)C1CCCO1 (configuration not stated)	22.6% (inactive)	
CCc1nn(C(C)C(=O)NCc2ccccc2Cl)c(=O)c2cc3occc3n12 (configuration not stated)	8.4% (inactive)	
O=C(NCc1ccc(Cl)nc1)c1cnn2ncccc12		31.6 µM (active)
O=C(NCCN1CCCCC1)C(=O)Nc1cccc2[nH]ccc12	-14.9% (inactive)	
N#Cc1ccc(OCC(O)CNCCC2=CCCCC2)cc1 (configuration not stated)	23.8% (inactive)	
COc1cccc(-c2nc(N3CCOCC3)cc3c2CN(CC2CC2)C3=O)c1		39.8 µM (active)
CSc1ccccc1N=Cc1ccc(Cl)c(Cl)c1	29.7% (inactive)	
CN(C)c1cccc(Nc2cc3c(cn2)NCCN(Cc2ccccc2)C3)c1		25.1 µM (active)
COC(=O)c1ccc(OCc2cccc(C#N)c2)c(OC)c1	15.1% (inactive)	
O=C1CCC(C(=O)NCc2ccc(-c3cnc4c(Oc5ccccc5)nccn34)cc2)N1 (configuration not stated)		35.5 µM (active)
CC(=O)c1ccc(NC(=O)COC(=O)C2CCN(c3ccc(C(F)(F)F)cn3)CC2)cc1	-18.1% (inactive)	
O=C(NCc1nnc2ccccn12)C1NCCc2[nH]cnc21 (configuration not stated)	0.217% (inactive)	
CN(C)C(=O)c1nc(-c2ccc(Cl)cc2Cl)c2cnccn12		100 µM (active)
O=C(COc1ccccc1)Nc1ccc2c(=O)c3ccccc3oc2c1	-14.5% (inactive)	
CC(C)n1nc(C(=O)Nc2ccc(Nc3ccccc3)cc2)c2ccccc2c1=O	5.18% (inactive)	

Structure (SMILES)	activity change, negative = inhibition	Potency
COCCNC(=O)c1cc(-c2cccc(Cl)c2)on1	-6.23% (inactive)	
Cn1c(SCC(=O)N2CCCC2)nnc1-c1ccc2c(c1)OCO2	23.9% (inactive)	
CCCc1nc(SCC(=O)N2CCCC2)c2c(=O)n(C)c(=O)n(C)c2n1	37.7% (inactive)	
Cn1ncc2c(Nc3cccc4c3CCCC4)ncnc21	-4.66% (inactive)	
COc1ccc(CN2CC(Oc3ccc(F)c(F)c3)C2)cc1	-0.531% [at 149 µM] (inactive)	
COC[C@@H]1CN(c2ncccn2)C[C@H]1C(=O)Nc1ccncc1		20 µM (active)
O=C(OCc1nc2ccccc2o1)c1cc(F)cc(F)c1	-13% (inactive)	
CC(=O)c1ccc(NC(=O)COc2ccccc2-c2nc(-c3ccccc3)no2)cc1	-17.9% (inactive)	
Cc1ccc(-c2noc(Cn3cnc(C#N)n3)n2)cc1	7.52% (inactive)	
N#Cc1cccc(NC(=O)CSc2ccccc2C(=O)Nc2ccc3c(c2)OCCCO3)c1	-0.157% (inactive)	
Cn1cc(C#N)cc1-c1nc(COc2ccccc2)nn1CC(F)(F)F	-14.2% (inactive)	
COc1cc(F)ccc1-c1ccc(COc2ccc3c(cnn3CCC(=O)O)c2)cc1	-20.4% [at 86.2 µM] (inactive)	
CN(CCc1ccccn1)C(=O)c1ccc(OC2CCN(CCc3ccccc3)CC2)cc1	-6.05% (inactive)	
O=C1NC2(CCN(C(=O)c3ccccc3)C2)COc2ccccc21 (configuration not stated)	-9.71% [at 86.2 µM] (inactive)	
O=C(CN1N=C(c2ccccc2F)c2cc(Cl)ccc2S1(=O)=O)Nc1cc(F)ccc1F	1.12% (inactive)	
O=C(CN1CCN(Cc2ccc(Cl)cc2)C1=O)NCc1ccc(F)cc1	-11.5% (inactive)	
COCCn1c(C)cnc1CC1CCN(C(=O)c2ccc(OC)cc2OC)CC1	34.2% (inactive)	
COc1ccc2nc(C)c(C(=O)N(C)CC3COc4ccccc4O3)cc2c1 (configuration not stated)	-8.89% (inactive)	
Cc1ccc(-n2nnnc2C2(Nc3ccccc3)CCCC2)cc1	14.5% (inactive)	
Cc1ccc(C2(O)CCN(C(=O)c3ccccc3-c3nn[nH]n3)CC2)nc1	-17.5% (inactive)	
O=C(NCc1cccnc1)c1ccc2c(c1)n(Cc1ccc(F)cc1)c(=O)c1ccnn12		25.1 µM (active)
O=C(CNc1nc(Cl)nc2nc[nH]c12)NC1CC1	-1.28% (inactive)	
Cc1cc(C)cc(C(=O)NCCC(=O)N2CCCC2)c1	-13.4% (inactive)	

Structure (SMILES)	activity change, negative = inhibition	Potency
Cc1cccc(OC(C)C(=O)Nc2cc(-c3ccc(F)c(F)c3)no2)c1C (configuration not stated)	-3.36% (inactive)	
CC(C)c1nccn1CCCNc1nc(-c2ccncc2)nc2c1cnn2C		22.4 µM (active)
COc1ccc(Oc2c(C)oc3cc(OCC(=O)NCc4ccccc4)ccc3c2=O)cc1	-5.87% (inactive)	
CN1CCN(c2oc(-c3ccccc3)nc2S(=O)(=O)c2ccc3c(c2)OCCO3)CC1	13.1% (inactive)	
CSc1ccccc1NC(=O)c1ccc(C)c(C)c1	16% (inactive)	
Cc1noc(-c2cccc(OC3CN(C(=O)NCCc4ccccc4)C3)c2)n1	11.7% (inactive)	
COc1cc(F)ccc1C(C)=O	15.6% (inactive)	
c1cc(-c2nc3ccncc3[nH]2)ccn1		126 µM (active) and 31.6 µM (active)
COc1ccccc1-c1cc(-c2cn[nH]c2)c2cncn2c1	-2460% [at 115 µM] (inactive)	
O=C(N[C@@H]1CN(Cc2cccnc2)C[C@H]1CO)c1cccnc1	-2.06% (inactive)	
Cc1cc(Nc2ccccc2)n2nc(Cc3ccc(Cl)cc3)nc2n1	19.8% (inactive)	
NC(=O)Cn1ccc2cc(OCC3CCN(C(=O)C4CCCC4)CC3)cnc21		35.5 µM (active)
CCCS(=O)(=O)N1CCC(Nc2nccnc2OCC)CC1		15.8 µM (active)
N#Cc1nc(C2CC2)oc1N1CCN(Cc2c(F)cccc2Cl)CC1	12.1% (inactive)	
CC(=O)Nc1cccc(-c2nnc3n2CCCC3)c1	11.1% (inactive)	
CCC1(C)Cc2nc3sc4c(=O)n(CC(=O)NCc5ccco5)cnc4c3cc2CO1 (configuration not stated)	-10% (inactive)	
Cc1ccc(C(NC(=O)c2ccccc2Cl)C(Cl)(Cl)Cl)cc1 (configuration not stated)	3.03% (inactive)	
CCCn1nc(C(=O)OCc2nc(-c3cccc(OC)c3)no2)c2ccccc2c1=O	-10.6% (inactive)	
COc1ccccc1-n1nc(CC(N)=O)nc1C1CCCCn2nnnc21 (configuration not stated)	-0.916% (inactive)	
CN(CCc1cn[nH]c1)c1ccc(-c2nc(-c3ccccc3F)no2)cn1		28.2 µM (active)
CC1CCN(C(=O)C[C@@H]2c3nc(NC(=O)c4ccnc(Cl)c4)sc3C[C@@H]3[C@](C)(CO)[C@H](O)CC[C@]32C)CC1	2.05% (inactive)	
